The source made the active and inactive calls. Rule for the calls: active = hit-call score of the fitted dose curve at least 0.9, where 1 is the maximum; inactive = score below 0.9.

The assay can be described thus: ATG_Sox_CIS: Attagene CIS-FACTORIAL HepG2 Assay for human SRY-box transcription factor (SOX) (AID 2282960). As to conditions: HepG2 Attagene cis-factorial SOX reporter, mRNA; actives raise or lower the signal. How it is done: ATG_CIS is a cell-based, multiplexed-readout assay that uses HepG2, a human liver cell line, with measurements taken at 24 hours after chemical dosing in a 24-well plate.ATG_Sox_CIS is one of 52 assay component(s) measured or calculated from the ATG_CIS assay. It is designed to make measurements of mRNA induction, a form of inducible reporter, as detected with fluorescence intensity signals by Reverse transcription polymerase chain reaction (RT-PCR) and Capillary electrophoresis technology.Data from the assay component ATG_Sox_CIS was analyzed into 1 assay endpoint. This assay endpoint, ATG_Sox_CIS, was analyzed with bidirectional fitting relative to DMSO as the negative control and baseline of activity. Using a type of inducible reporter, measures of mRNA for gain or loss-of-signal activity can be used to understand the reporter gene at the transcription factor-level as they relate to the gene SOX1. Furthermore, this assay endpoint can be referred to as a primary readout, because this assay has produced multiple assay endpoints where this one serves a reporter gene function. To generalize the intended target to other relatable targets, this assay endpoint is annotated to the dna binding intended target family, where the subfamily is HMG box protein.
Human liver HepG2 cells are transiently transfected with multiple reporter transcription units (MRTUs) in 6-well plates using FuGene 6 reagent (Roche; 3 ml FuGene/1 mg DNA). The MRTU constructs are regulated by a cis-regulating element (promoter). […] A major difference between the CIS and TRANS system is that in CIS activities of endogenous TFs are measured, whereas the TRANS assay evaluates changes in activities of exogenous, chimeric NR-Gal4 proteins. […] At the end of 24 hour incubation, total RNA was isolated using TriZol reagent (Invitrogen). The isolated RNA is then reverse-transcribed using oligo(dT) primer and Mo-MLV reverse transcriptase (Invitrogen) with DNAse I (Ambion) treatment for 30 min. The one-tenth of the produced cDNA was amplified by PCR using Taq DNA polymerase (Invitrogen) and two reporter sequence-specific primers. The PCR products were fluorescently labeled by primer extension with 6-arboxyfluorescein (6-FAM) 5'-labeled reporter sequence-specific primer (2 min at 95 C, 20 s at 68 C and 10 min at 72 C) and these products were digested with 5U of HpaI (New England Biolabs) for 2h at 37 C. The fragments were purified using Qiaquick PCR columns (Qiagen), analyzed on an ABI 3130xL genetic analyzer (Applied Biosystems) with peak positions identified by using a set of X-rhodamine (ROX)-labeled MapMarker1000 molecular weight standards (BioVentures). The raw capillary electrophoresis data was processed using Attagraph software (Attagene).
Regarding `CC(C)(C)c1ccc(-c2ccc(C(C)(C)C)cc2)cc1`, the outcome was inactive.

In the case of `CCCCCCCCCCCCCCCCCC#N`, the molecule was classed as inactive.

For `CC[C@H]1OC(=O)[C@H](C)[C@@H](O[C@H]2C[C@@](C)(OC)[C@@H](O)[C@H](C)O2)[C@H](C)[C@@H](O[C@@H]2O[C@H](C)C[C@H](N(C)C)[C@H]2O)[C@](C)(O)C[C@@H](C)C(=NOCOCCOC)[C@H](C)[C@@H](O)[C@]1(C)O`, the result was inactive. As to `CCOC(=O)CC(C(C)=O)C(C)=O`, the molecule was classed as inactive. Take `CCOC(F)(F)C(F)(F)C(F)(F)C(F)(F)F`: the result was inactive. Same read-out and setting: the same measure for `CCCCC(CC)CCC(CC(C)C)OS(=O)(=O)O` (stereo not given): “inactive”; for `CC(C)=CCC[C@H](C)CCO`: “inactive”; for `COCCOCCOCCOCCOC`: “inactive”.

For `CCCOC(=O)CCCCC(=O)OCCC`, the call was inactive.

As for `CC(C)(Oc1ccc(C2CC2(Cl)Cl)cc1)C(=O)O` (stereo not given), the molecule was classed as inactive. As to `Nc1ccc(Oc2ccc(N)c(N)c2)cc1`, the molecule was classed as inactive.

Turning to `CCOC(=O)c1ccc(N(C)C)cc1`, the outcome was inactive. On the same count and under the same terms, the same measure for `CC1OC1C1CCC2(C)OC2C1` (stereo not given): “inactive”. On the same count and under the same terms, the same measure for `C=C(C)[C@H]1CC=C(C)CC1`: “inactive”; for `CCN(Cc1cccc(S(=O)(=O)O)c1)c1ccc(C(=C2C=CC(=[N+](CC)Cc3cccc(S(=O)(=O)[O-])c3)C=C2)c2ccccc2)cc1`: “inactive”; for `O=C(Cl)c1cc(C(=O)Cl)cc(C(=O)Cl)c1`: “inactive”. On the same count and under the same terms, the value for `CC=CC(F)(F)C(F)(F)C(F)(F)F` was “inactive”.

In the case of `CCCCC/C=C\CCC=O`, the result was inactive. Consider `CCCCCCCCCCCCCCCC(=O)OCC`, for which the result was inactive. Regarding `COC(=O)c1cc(Cl)ccc1[N+](=O)[O-]`, the outcome was inactive. Take `C=C(C)CCO`: the result was inactive. For `CC(C)=CC1CC(C)CCO1` (stereo not given), the molecule was classed as inactive.

For `C=C1[C@H]2CC[C@@H]3[C@H]2C(C)(C)CCC[C@]13C`, the outcome was inactive. Turning to `c1ccc(-c2ccccn2)nc1`, the molecule was called inactive. In the case of `CCCCCc1ccc(Cl)cc1`, the result was inactive. With `CC1=NN(c2cc(S(=O)(=O)O)ccc2Cl)C(=O)C1N=Nc1ccccc1` (stereo not given), the molecule was called inactive. Same read-out and setting: the value for `COc1ccc2nc(N)sc2c1` was “inactive”; that for `O=S(=O)(O)CC(O)CCl` (stereo not given) was “inactive”. By AC50 is commonly meant the concentration giving half of the maximal activity seen. Turning to `CC(C)c1ccc2c(c1)CC[C@H]1[C@](C)(CN)CCC[C@]21C`, the concentration at half-maximal activity (AC50) is 6.13 µM (active). On to `O=C1CCC(=O)N1Cl`, for which the call was inactive. The same measure, in the same setting: the value for `C=C[Si](C)(C)O[Si](C)(C)C=C` was “inactive”; that for `NCCCN1CCN(CCCN)CC1` was “inactive”; that for `CCCCC(CC)COC(=O)c1ccccc1` (stereo not given) was “inactive”. On to `COc1ccc(C(Cl)=C(c2ccc(OC)cc2)c2ccc(OC)cc2)cc1`, for which the molecule was classed as inactive.

`C=CC(=O)OCCC(=O)O`: the molecule was classed as inactive.

For `OC1CCCCCCCCCCC1`, the result was inactive.

As for `N#CCc1ccc(Cl)cc1Cl`, the molecule was called inactive. Same read-out and setting: the same measure for `O=C(c1ccc(O)cc1)c1ccc(O)cc1O`: “inactive”; for `CCN(CCO)c1cccc(C)c1`: “inactive”. As to `Cc1ccc(C(C)(C)C)cc1`, the call was inactive.

Values taken from PubChem BioAssay (EPA / NIEHS).
